The results in this text go back to PubChem BioAssay AID1347426 (Functional Genomics Laboratory (NCATS/FGL), 2020).

In all, about 31,000 sequences went through this assay and about 1,400 (4.5%) were called active.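 The calls were made as follows: active = median seed-adjusted z-score above 1 or below -1; inactive = the rest.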 The full list was thinned out, with actives kept by preference.

A short description of the test: Novel Modifiers of Survival Motor Neuron (SMN) Protein: Gene Identification via Genome-wide siRNA Screen.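 Also: luminescence tracks full-length SMN protein made from the SMN2 reporter.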 To be noted: HEK293T SMN2-luciferase reporter, siRNA knockdown, 72 h; actives lie on both sides. In a few lines:
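Luciferase signal, proportional to full-length SMN made from an SMN2 cDNA reporter in stable HEK293T cells, was read 72 h after siRNA reverse transfection. Values were expressed as MAD scores after non-targeting-control normalization and log10 conversion; seed analysis flagged off-targets.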
Background: In a reporter assay the amount or activity of a reporter protein is the signal.
As to CGGAGACCGUACGAAAGUATT against A2M, the median seed-adjusted z-score was -1.96 (active).

For the sequence GGAGGAGAUAGGCACUGAATT against TIGD3, the median seed-adjusted z-score was 0.486 (inactive). The value for GGAGAUACCAGGAACCCAATT against SLC7A13 was 0.121 (inactive). On to GGACUACGGAGUUCGAGAATT against MGC29506, for which the median seed-adjusted z-score was 0 (inactive). With AGAUCAAGCUCCUCAACAATT against KRT4 the figure was 0.336 (inactive); with GAGUUCGUCGAAUCCCAAATT against SETMAR, 0.191 (inactive). The value for GGAGAAGGAUGGAACUCUUTT against SPATA21 was -1.03 (active).

GAGUCUACCUAAUUCUGGATT against AURKA: the median seed-adjusted z-score is -0.108 (inactive).

Take UCUGCUAUUUGGUCCUGAATT against TOMM34: the median seed-adjusted z-score is -0.503 (inactive). With CCAGGACUUUGUUACUGCATT against TIGD6 the figure was -0.443 (inactive); with GAGUGUACCUGGAAUGUCUTT against ARNTL2, 0.102 (inactive). For GCCUUGAUCAAGUAACAGATT against PARD6B, the median seed-adjusted z-score is 0.315 (inactive). Regarding GCAUAUUCCAAACUAGUGATT against STARD6, the median seed-adjusted z-score is 0.0605 (inactive). Consider CCUUCUACAACACCAAGAATT against AGPAT2, for which the median seed-adjusted z-score is 0.38 (inactive).

Regarding GGAAGAAAAUAGUGCUGCATT against BARX1, the median seed-adjusted z-score is 1.63 (active). In the case of “GCCUUAUUGUUACAUGGUUTT against SLC19A2”, the median seed-adjusted z-score was -0.679 (inactive). GCCUUAAGGUAUUCGUGUATT against EXTL1: the median seed-adjusted z-score was 0 (inactive).

Take GCAGCUACAGGUCAUCUCATT against DGAT2: the median seed-adjusted z-score was 0.195 (inactive). With GGUGUUUGAUUGUGAGAAUTT against UBE2G1 the figure was 0.174 (inactive); with GGACUAUUACAAAUCAAGATT against FLT3, 0.418 (inactive); with CGGGCAUUGCCACCAAAGATT against DUX5, -0.295 (inactive). For the sequence CCACCCUUCCGAGACAUGATT against TOP3B, the median seed-adjusted z-score was -1.11 (active).

Take AUAUAACUGCUGAUCUAGATT against SPCS3: the median seed-adjusted z-score is 0.417 (inactive).

In the case of AAGAUGCUCUCCCACCUAATT against POLD4, the median seed-adjusted z-score is 0.225 (inactive). With GAAAUACCCUCACAUGUUATT against LSM2, the median seed-adjusted z-score is -1.48 (active).

Take GGUAUUCCUGUUCAACAAATT against ZNF235: the median seed-adjusted z-score was 0.348 (inactive). GGCAAAAACUGUGAAUUAUTT against F10: the median seed-adjusted z-score is -0.0033 (inactive). With GCCUUAAAAAGCACCAAAATT against ZNF16, the median seed-adjusted z-score is 0 (inactive).

In the case of GCAACAGCAUUGUCCGUGUTT against LRRN2, the median seed-adjusted z-score was 0.324 (inactive).

Consider CCGUGCUGACCUCCAAAUATT against HBA1, for which the median seed-adjusted z-score is -1.03 (active). For GCCUGCAAGUGAAGCGGAATT against PRMT1, the median seed-adjusted z-score was -0.596 (inactive). In the case of CUCAUGAACUUGCACAACATT against WNT7A, the median seed-adjusted z-score was 0.0931 (inactive). The value for UGCUGACCCUAAUCCCUUATT against ETV2 was 0 (inactive). Turning to GCGAAGUGUUCAGACCAAATT against HEATR1, the median seed-adjusted z-score is -0.115 (inactive). Consider GGGACUGGGAUUUACGUUATT against MTMR11, for which the median seed-adjusted z-score was -0.0244 (inactive).

Regarding GCCUGUCCCAGACCAUUGATT against KLC4, the median seed-adjusted z-score was 0 (inactive). The value for AAAUCCUUGGGUCAACAUUTT against NOX1 was -0.221 (inactive); that for CUGGAUGAGGUGUACCUUATT against XPNPEP1 was -1.5 (active); that for GGUUACAAGUGUAUAACAATT against CD59 was 0.79 (inactive).

Take GGCAUUACGUUUCUAGGUATT against AQP6: the median seed-adjusted z-score is 0.008 (inactive).

On to CGAUGUUGGUUAUGAGAGATT against ACTR3, for which the median seed-adjusted z-score was -0.7 (inactive). In the case of GGCUAUUACUCAGUACAGATT against TLN1, the median seed-adjusted z-score is -0.0619 (inactive). As to CGCUUCAAGAGGUUCGGAATT against MLPH, the median seed-adjusted z-score was -1.2 (active). Consider CAUCCAUAAUUGGUGUAAATT against KIF20B, for which the median seed-adjusted z-score was 0 (inactive). As to GCUUUACAUGGUUUUCGAATT against CASK, the median seed-adjusted z-score was -0.422 (inactive).

Consider CUUUUGACGUGAACGAUGATT against ORM1, for which the median seed-adjusted z-score was 0.206 (inactive). In the case of CAAAGGUUAUUCUGCAUAUTT against CTSO, the median seed-adjusted z-score is 0.322 (inactive).

In the case of AGCUUCUACCGUGUCCUUATT against UCK2, the median seed-adjusted z-score was -1.51 (active). With CAAGUGCGAUAUCACCUUATT against IL4 the figure was -0.192 (inactive); with GCAUGCAGCCUUGAAGAUATT against CRYZL1, 0.0481 (inactive); with GGCUCUUCAUGGACCUUCATT against GPR173, -0.147 (inactive). In the case of GACUACGCCUUGAAGCUAATT against TAF6, the median seed-adjusted z-score was -1.36 (active). Consider CCAGCCGUGUUGUAGCUAATT against S100B, for which the median seed-adjusted z-score is 0.862 (inactive). With GGAAAGUUGAUUUUUAUGATT against MS4A6E the figure was -0.341 (inactive); with UCGUCUUUGUCACCCGAAATT against CCL5, 0.11 (inactive). GAAAGAUGUUGGGAAUAAATT against ST6GAL2: the median seed-adjusted z-score is 0.054 (inactive). With GGCUUGGAUCAAUCUAAGATT against HNRNPL the figure was 1.04 (active); with GUACCUCAAUUUAAUAUCUTT against UGCGL2, -0.456 (inactive). As to AGCAAUAACUCGUGUAGCATT against EFNA2, the median seed-adjusted z-score was -0.314 (inactive). Regarding CAUCAAUGGUCAUAAUGCATT against HNRNPA2B1, the median seed-adjusted z-score is 1.33 (active). Turning to UGAUGACACCAACCACGAATT against CNP, the median seed-adjusted z-score is -0.116 (inactive). Turning to GGAAUAUAAUAAGCGAAGATT against TAOK1, the median seed-adjusted z-score was -0.0533 (inactive). With GCAUAACUGUAGACUACAATT against ADAM32, the median seed-adjusted z-score is 1.75 (active).

For GGUCCAUCCAAAUUGUGGATT against CYP21A2, the median seed-adjusted z-score is -0.26 (inactive). With UGUUGUACCUCUAAUGUCATT against GPR172B the figure was 0.184 (inactive); with GGAUGAUAUUCUAUCCUUUTT against IPO13, 0.612 (inactive).

For GACUGCUGCUUAUCAACAATT against SPR, the median seed-adjusted z-score is 0.0329 (inactive).

Regarding GAAUCGGCGAUGUACUAGATT against NT5C3, the median seed-adjusted z-score was -0.456 (inactive). For GCCCAUCGUGCUUAAAGAATT against RASA3, the median seed-adjusted z-score is 0.0056 (inactive). Regarding GUUCUGCCCUCAUACCCUUTT against IL9R, the median seed-adjusted z-score is -1.33 (active). With GACAGGACGUGAACAUGCATT against SLC22A18AS, the median seed-adjusted z-score was 0.0382 (inactive).

Turning to GGGACAAGCUUGACAAGGUTT against TRIM62, the median seed-adjusted z-score was -0.000231 (inactive).

Consider CGACAGGGUAUCCAACUAATT against WASL, for which the median seed-adjusted z-score is 0.143 (inactive).

As to CCAAGACUCCAACCAUUUUTT against IKZF4, the median seed-adjusted z-score is -0.426 (inactive). Take GAAGAAUAGUGAUGCUCGATT against GRIA1: the median seed-adjusted z-score was 0.927 (inactive). Regarding AGUGUCUACUGUGAGAAUATT against TRAF4, the median seed-adjusted z-score was -1.16 (active). The value for GCAGAAGGCUCAGUAGCUATT against NAT5 was -0.0124 (inactive). Take GCCCAUUGGAUAUCAGUAUTT against STRADB: the median seed-adjusted z-score is 0.21 (inactive). Regarding CACUGAAGCUGUACAACAATT against TSHR, the median seed-adjusted z-score is 0.851 (inactive).

Turning to CGACCUUCAAAGUUAACAATT against CLIP1, the median seed-adjusted z-score was 0.853 (inactive).

For the sequence GGUCUGAAACUCUACUAUATT against SHPRH, the median seed-adjusted z-score was 0.169 (inactive). Take GGCUUUAAGAUCACGCAGATT against SNRPA: the median seed-adjusted z-score is -2.09 (active). For GCGCUUUGGAGAUCCGAGATT against KLC3, the median seed-adjusted z-score was -0.156 (inactive). As to GUUGAUAAGUUUUACCGAUTT against ADAM19, the median seed-adjusted z-score is 0.0996 (inactive). For GGAUGAUUCGGAAGGUGAATT against ZNF467, the median seed-adjusted z-score is 0 (inactive). On to GGUUCUAUAGCAGACAAUATT against LOC81691, for which the median seed-adjusted z-score was -0.285 (inactive). In the case of CGGAUUUGUUGCUAAAUGATT against PCDHB8, the median seed-adjusted z-score was 1.15 (active).

As for GCUUCACUCAGAUUCCGAUTT against DYNC1I2, the median seed-adjusted z-score is -0.167 (inactive). With GGAGAUACCUGGUCUCUUUTT against ADAM21 the figure was 0 (inactive); with GGAUUGAAGGUGUUCACUATT against PZP, -0.878 (inactive); with CAUUCACCACAAUAGCUAUTT against GPR1, 0.0609 (inactive). As for CACCUGUUCUAUCACAGUATT against NOP2, the median seed-adjusted z-score was 1.15 (active). For GGACUUUGAGGAAACGGAATT against BRD8, the median seed-adjusted z-score is -0.133 (inactive).

CCCUUAAACUCGAACCCAATT against HLX: the median seed-adjusted z-score was 0.379 (inactive).

For AGUGACAGAGUACAAGAUATT against EIF3G, the median seed-adjusted z-score was -0.198 (inactive). Take GGCUUGAGUUCAUUCAGAATT against PKN3: the median seed-adjusted z-score is 0.476 (inactive).

As to GCAUCUGCGAUGUGAGGAATT against RYBP, the median seed-adjusted z-score is 0.831 (inactive). In the case of GCUUCUCACGAGAUUGAAATT against SCARA3, the median seed-adjusted z-score was -0.05 (inactive). For GGUCUUGAAGUGUACCCUATT against ITGAV, the median seed-adjusted z-score was 1.17 (active).

For the sequence CAAUCCAGGUGAUCGCAAATT against TPMT, the median seed-adjusted z-score is 0.19 (inactive). With GAUAAAAGGUUACAAACGATT against HIF1AN, the median seed-adjusted z-score is -0.0315 (inactive). Turning to GGCUACCUGCAUUCACUGATT against SGK1, the median seed-adjusted z-score is -0.659 (inactive). Take GCUUUACCUUGGACCUGAATT against MPL: the median seed-adjusted z-score was -0.0153 (inactive). With CAUUCGUUCUUACAAGGAATT against FMNL3 the figure was 0.481 (inactive); with CGACAUUGGUGACCCUCUUTT against DDOST, -0.315 (inactive). With CCACUUACCCUCAAAGAAATT against SLC4A5, the median seed-adjusted z-score is 1.3 (active). As for ACUAGCCUGUGGAGCAAGATT against HBE1, the median seed-adjusted z-score was -0.425 (inactive). For the sequence AGAGCAAAACAGUCCGAUATT against PCDH8, the median seed-adjusted z-score is -1.03 (active).
